# High-throughput results (PubChem)
# Shiga toxin inh: A qHTS for Small Molecule Inhibitors of Shiga Toxin. inhibition, % at 38.7 µM. AID 2315, 2010. 290,000 tested, 9.2% active. Vero cells, Shiga toxin protein synthesis inhibition reporter; in the data active = inhibition mostly above about 28%, no sharp cut-off; inactive = mostly below about 43%
# FBPA Giardia inh: qHTS Assay for Inhibitors of Fructose-1,6-bisphosphate Aldolase from Giardia Lamblia; A8B2U2; 290,000 tested, 0.71% active; Potency, µM (highest dose often 59.6 µM), actives largely listed as inhibitors; purified Giardia FBPA; also: nearly all actives have a fitted effect of over 55% in size
#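 Giardia FBPA (40 nM reagent) was preincubated 10 min at RT with compound (up to 57.5 uM final), then substrate plus GAPDH/TPI/NAD/arsenate coupling system with diaphorase/resazurin was added; resorufin fluorescence (525/598 nm) was read after 20 min.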
# Sm TGR block: qHTS Assay for the Inhibitors of Schistosoma Mansoni Peroxiredoxins; purified TGR, DTNB reduction, TNB absorbance 405 nm; 360,000 tested, 3% active; Schistosoma mansoni thioredoxin glutathione reductase (TGR), Q962Y6; Potency, µM (titrated, usually from 114 µM), actives largely listed as inhibitors; also: nearly all actives have a fitted effect of over 60% in size
#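 Kinetic colorimetric format: TGR-catalysed, NADPH-driven DTNB reduction monitored via TNB absorbance. Enzyme dispensed at 20 nM; compound exposure 15 min at room temperature before reaction start.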
# CHX counter: Cycloheximide Counterscreen for Small Molecule Inhibitors of Shiga Toxin; cell reporter, cycloheximide protein synthesis inhibition counterscreen; max response, %; 300,000 tested, 12% active; AID 2314, 2010; in the data active = max response mostly above about 13%, no sharp cut-off; inactive = mostly below about 14%; also: read at 38.3 µM for the half of the compounds with a filed dose
# Tb PYK inh: qHTS of Trypanosoma Brucei Inhibitors. Potency, µM (series often up to 76.8 µM), hits mostly inhibitors. pyruvate kinase (Trypanosoma brucei), Q57TT1. AID 624173, 2012. 410,000 tested, 0.12% active. TbPYK enzyme, Kinase-Glo Plus ATP luminescence, 45 min; also: nearly all actives have a fitted effect of over 50% in size
#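 In this concentration-response screen, enzyme-free wells defined baseline while DMSO plates tracked drift. Each reaction combined TbPYK, substrate, compound and 130 uM ADP for 45 min at room temperature. Kinase-Glo Plus luminescence gave the signal.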
# LmPK inh: qHTS Assay for Inhibitors of Leishmania Mexicana Pyruvate Kinase (LmPK); 290,000 tested, 0.37% active; purified LmPK, Kinase-Glo ATP luminescence, 1 h; Q27686; Potency, µM (top dose mostly 57.5 µM), hits mostly inhibitors
# Target sequence (Q27686 whole entry, looked up): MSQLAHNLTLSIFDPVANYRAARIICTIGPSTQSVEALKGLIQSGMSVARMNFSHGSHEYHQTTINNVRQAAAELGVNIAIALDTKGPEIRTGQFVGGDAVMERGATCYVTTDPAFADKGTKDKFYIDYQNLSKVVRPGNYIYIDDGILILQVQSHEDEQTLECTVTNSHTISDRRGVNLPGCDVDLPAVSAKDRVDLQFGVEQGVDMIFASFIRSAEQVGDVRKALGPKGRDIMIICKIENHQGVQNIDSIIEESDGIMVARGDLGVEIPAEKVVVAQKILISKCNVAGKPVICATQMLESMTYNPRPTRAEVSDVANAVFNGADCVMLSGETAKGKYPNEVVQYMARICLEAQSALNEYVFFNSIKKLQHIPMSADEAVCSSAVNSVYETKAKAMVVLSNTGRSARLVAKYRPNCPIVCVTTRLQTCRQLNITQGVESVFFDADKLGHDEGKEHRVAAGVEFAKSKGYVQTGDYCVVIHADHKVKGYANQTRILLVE
#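 0.1 nM LmPK, 0.5 mM PEP, 0.1 mM ADP; 50 mM imidazole pH 7.2, 7 mM MgCl2, 50 mM KCl; 1 h RT. Kinase-Glo luminescence readout, normalized to no-enzyme (full inhibition) and uninhibited wells.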
# A number is an active result; - = inactive; ? = inconclusive; . = not tested or not shown; ! = a repeat was not active. Many of the other results were omitted from the sample, so hits are more common in it than they were. Unless noted, calls follow the shape of the dose curve; as a rule, active = well fitted curve in the direction sought with a large enough effect; inconclusive = small, poorly fitted or top-dose-only effect, or another doubt; inactive = no such curve, though single readings can be large; an effect the other way counts as inactive or inconclusive.
SMILES,Shiga toxin inh,FBPA Giardia inh,Sm TGR block,CHX counter,Tb PYK inh,LmPK inh
Cc1cccc(NC(=S)NCCc2ccccc2)c1C,-,-,-,-,-,-
O=C(CSc1nnc(-c2ccc(O)cc2)o1)Nc1ccccc1,61,-,-,28,-,-
CCC(=O)C1CCCN(C(=O)c2ccc3nc(-c4cccc(OC)c4)oc3c2)C1 (stereo not drawn),69,-,-,45,-,-
COc1cc(/C=C/C(=O)NC(=O)c2ccccc2O)ccc1O,-,.,-,-,-,-
CC(=O)Nc1ccc(NCc2ccc(C)s2)cc1,49.6,-,-,20.5,-,-
Cc1ccc(CNc2cc(C(=O)O)ccc2C)s1,-,-,?,-,-,-
OCCCc1ccc(O)c(O)c1,-,-,3.55µM,-,-,-
O=C1c2cccc3cccc(c23)C(=O)N1CCc1ccccc1,95,-,-,51,-,-
O=C(COC(=O)CNC(=O)c1ccccc1)NC(=O)NC1CCCCC1,.,.,.,.,-,.
CC(C)C[C@@H](CN)NC(=O)c1nc[nH]c1C(=O)N[C@@H](C)C(=O)CNC[C@H](C)NC(=O)c1nc[nH]c1C(=O)N[C@@H](Cc1ccccc1)C(=O)O,.,.,.,.,-,.
CCCCNC(=O)Nc1ccc(C(O)(C(=O)OC)C(F)(F)F)cc1 (stereo not drawn),-,-,-,-,-,-
O=C(NCCCN1CCN(c2ccc(F)cc2)CC1)c1sc2ncccc2c1-n1cccc1,.,.,-,.,-,.
Oc1ccc(/C=N\Nc2nncc(-c3ccccc3)n2)cc1,51,-,-,23,-,-
Cc1ccc(N2C(=O)c3ccccc3C2Nc2ccccc2)nc1 (stereo not drawn),-,-,-,-,-,-
O=C(O)COc1cccc2c1CCC=C2CCO/N=C(\c1ccccc1)c1cccnc1,-,?,.,-,.,.
Clc1nnc(NN=C2CCCC2)c2ccccc12,-,-,-,-,-,-
Cc1ccccc1-c1noc(-c2ccccc2C(=O)N2CCCC2)n1,-,-,-,-,-,-
CCOc1cccc(NC(=O)Cc2cccs2)c1,40.9,-,-,-,-,-
Cc1ccc(Sc2c(C(=O)NCc3ccccc3C)[nH]c3ccccc23)cc1,.,.,-,.,-,.
COc1ccc(OC)c(CNC(=O)C2COc3ccccc3C2)c1 (stereo not drawn),.,.,-,.,-,.
CCCCCCCCCC1(CC(=O)OCC)SCCN1C(N)=O (stereo not drawn),.,.,.,.,-,.
COc1ccc(-c2nnc(SCC(=O)N3CCCC3)o2)c(OC)c1,46.4,.,-,-,-,-
C[c-]1[c-](C)[c-](C)[c-](C)[c-]1C.[Fe].c1cc2nccc(N3CCCC3)[c-]2c1 (stereo not drawn),-,?,3.16µM!,-,-,31.6µM!
CC(C)NCCOc1cccc(Br)c1,-,-,-,-,-,-
COc1ccc2ccccc2c1C1NC(=O)c2ccccc2N1 (stereo not drawn),.,.,.,.,-,.
SMILES,Shiga toxin inh,FBPA Giardia inh,Sm TGR block,CHX counter,Tb PYK inh,LmPK inh
CCc1cc[n+](-c2nc3ccccc3nc2[N-]S(=O)(=O)c2ccc(Br)s2)cc1,-,-,-,13,-,-
C=CCn1c(CCC(=O)O)ccc1-c1ccccc1,-,-,44.7µM,-,-,-
COc1ccccc1CNc1ncc(-c2ccc(F)cc2)n1C,-,-,-,7.6,-,-
O=C1CC(N2CCN(c3ccc(F)cc3)CC2)C(=O)N1Cc1ccc(N2CCCC2=O)cc1 (stereo not drawn),-,-,44.7µM,-,-,-
COc1ccc(S(=O)(=O)Nc2ccc3c(c2)C(=O)N([C@@H](C)CO)C[C@@H](C)[C@H](CN(C)S(=O)(=O)c2ccc(F)cc2)OCCCC[C@H](C)O3)cc1,.,.,.,.,-,.
Cn1c(=O)n(C)c2cc(NC(=O)c3ccccc3)ccc21,.,.,.,.,-,.
CC(C)C(=O)Nc1ccc(C(=O)NNC(=O)CCc2ccccc2)cc1,-,-,-,-,-,-
COc1ccccc1/C=C/C=N/N1CCN(c2ccccn2)CC1,-,-,-,-,-,-
Cc1cc(C(=O)CN2C(=O)NC(CC(C)C)C2=O)c(C)n1-c1ccccc1F (stereo not drawn),158.7,-,-,47.2,-,-
CCOC(=O)C1CCCN(C(=O)c2cc(-c3ccccc3)on2)C1 (stereo not drawn),79,-,-,42,-,-
Cc1oc(-c2ccccc2Cl)nc1CS(=O)(=O)CC(=O)NC(C)CCc1ccccc1 (stereo not drawn),.,.,-,.,-,.
CCOC(=O)c1c(-c2ccc(C)o2)csc1NC(=O)CN1CCOCC1,-,-,22.4µM,-,-,-
CN1C(=O)NC(c2ccccc2)C2=C1CN(Cc1ccco1)C2=O (stereo not drawn),-,-,35µM,-,-,-
CCn1nnnc1SCC(=O)Nc1ccc2c(c1)OCCO2,64,-,-,44,-,-
CC(C)CC(c1nnnn1Cc1ccco1)N1CCN(c2cccc(Cl)c2)CC1 (stereo not drawn),-,-,-,-,-,-
CCCc1nc(N)c(C#N)c(-c2ccco2)c1CC,-,-,-,-,-,-
Cc1cc(C)c(NC(=O)CSc2nc3ccccc3c3nc(CCn4cncc4C)nn23)c(C)c1,.,.,-,.,-,.
COc1ccccc1-c1ccc(SCc2ccc(F)cc2)nn1,64.5,-,-,39.4,-,-
CCS(=O)(=O)Nc1cccc(-c2nc3cccnc3s2)c1C,72.7,-,-,29.8,-,-
O=C(Nc1ccccc1Cl)c1ccc2nc(N3CCOCC3)sc2c1,-,-,-,11.1,-,-
Cc1sc(N/N=C/c2cccnc2)nc1-c1ccc(Cl)cc1,-,-,-,15,-,-
O=C(NCCCNC(=O)c1ccccn1)c1ccc(Cl)cc1,-,-,-,-,-,-
C/C(=N\NC(=O)c1ccc(N/N=C(\C)c2ccncc2)cc1)c1ccncc1,-,-,-,-,-,-
CCc1ccc2c(c1)C1(C(=O)N2)N2CCCC2C(C(=O)c2ccc3ccccc3c2)C12C(=O)Nc1ccccc12 (stereo not drawn),65,-,-,46,-,-
Cc1nc(SCC(=O)c2c[nH]c3ccccc23)n[nH]1,-,-,-,-,-,-
SMILES,Shiga toxin inh,FBPA Giardia inh,Sm TGR block,CHX counter,Tb PYK inh,LmPK inh
O=C(/C=C/Nc1ccc(F)c(Cl)c1)c1ccccc1,59.0,-,-,44.3,-,-
CN1CCC(=NOc2ccc([N+](=O)[O-])cc2)CC1,94.6,-,-,34.3,-,-
CC(=O)Nc1ccn(C2COC(COC(=O)c3ccccc3)O2)c(=O)n1 (stereo not drawn),.,.,.,.,-,.
COc1ccc2c(c1)O[C@H](c1ccc3c(c1)OCO3)[C@@H](O)C2=O,57.9,-,-,38.0,-,-
COC(=O)c1ccc(CNC(=O)/C=C/[C@H]2O[C@@H](n3cc(C)c(=O)[nH]c3=O)C[C@@H]2O)cc1,.,.,.,.,-,.
Cc1cc(C2=NNC(=NC3CC3)SC2)c(C)n1-c1c(C)n(C)n(-c2ccccc2)c1=O,-,-,-,-,-,-
